# According to PubChem BioAssay AID624267 (The Scripps Research Institute Molecular Screening Center, 2012):
# About 1,400 (0.39%) of roughly 360,000 compounds were called active. This is one part of a sample in which actives are shown more often than they occur. Unmarked numbers belong to inactive results. Rule as the data show it: active = inhibition above about 21%; inactive = the rest.
# Molecular target: Receptor-interacting serine/threonine-protein kinase 2 (Homo sapiens) (UniProt O43353)
# Experiment: NOD2-RIPK2 binding disruptors in cells, primary screen, fluorescence, CHO cells, BLA complementation (AID 624267);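 also: 0% = vehicle only and 100% = reference blocker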
# Settings: CHO BLA complementation NOD2-RIPK2, CCF4 ratio; at 4.98 µM; active compounds read high
# Chain of Receptor-interacting serine/threonine-protein kinase 2 (Homo sapiens) (O43353 whole entry, looked up): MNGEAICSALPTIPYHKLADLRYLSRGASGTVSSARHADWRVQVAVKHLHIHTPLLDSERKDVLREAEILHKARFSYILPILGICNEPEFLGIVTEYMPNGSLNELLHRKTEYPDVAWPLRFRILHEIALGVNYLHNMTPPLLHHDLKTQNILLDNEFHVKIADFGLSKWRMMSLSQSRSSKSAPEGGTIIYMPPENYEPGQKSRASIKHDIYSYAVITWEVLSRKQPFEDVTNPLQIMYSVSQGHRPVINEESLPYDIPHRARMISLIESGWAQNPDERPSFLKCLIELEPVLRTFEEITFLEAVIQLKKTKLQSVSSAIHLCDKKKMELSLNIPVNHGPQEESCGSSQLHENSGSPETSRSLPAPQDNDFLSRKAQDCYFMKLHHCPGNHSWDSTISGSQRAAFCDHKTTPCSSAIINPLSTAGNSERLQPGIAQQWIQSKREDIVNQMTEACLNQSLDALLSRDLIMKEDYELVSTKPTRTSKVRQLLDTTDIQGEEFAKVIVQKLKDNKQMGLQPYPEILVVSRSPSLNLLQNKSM
row,SMILES,inhibition
1,CNCC(O)c1cc(F)c(OCc2ccccc2)c(OCc2ccccc2)c1F (stereo not given),-9.31%
2,CC(=O)OC1C2(CC3N4C(=O)C5(CO)SSC4(CC31O)C(=O)N5C)OC(C)C(C)(C)C2=O (stereo not given),63.9% (active)
3,COc1ccccc1NC(=O)N1C[C@@H]2C[C@@H](C1)c1cccc(=O)n1C2,-9.61%
4,CN(C)CC1Oc2ccccc2OC1(O)c1ccccc1 (stereo not given),54.1% (active)
5,CC[C@H]1CC2CN3CCc4c([nH]c5ccccc45)C(C(=O)OC)(C2)C13 (stereo not given in full),-13.6%
6,CC(C(=O)Nc1ccc(Cl)cc1Cl)N1CC=C(c2ccccc2)CC1 (stereo not given),-16.5%
7,CCOC(=O)c1cccc(C2=C(CNC(=O)c3ccncc3)[C@H]3CC[C@@H](C2)N3Cc2ccccc2)c1,-12.2%
8,CC(=NCc1ccc2c(c1)OCO2)c1c(O)[nH]c(=O)[nH]c1=O,4.27%
9,CCN1CCN(Cc2cc(OC)c3c(c2)OCO3)CC1,-5.64%
10,c1ccc(CCNC2CCCCCC2)cc1,-21.6%
11,COc1cc(OC)cc(C2(C#N)CCN(C)CC2)c1,-12.2%
12,COC(=O)C1=C(c2ccc(Cl)c(C(F)(F)F)c2)C[C@@H]2CC[C@H]1N2C(=O)NC1CC1,-1.54%
13,CCOC(=O)[C@]12Cc3cc(OC)ccc3[C@H]1N(C(C)C)C(=O)c1ccccc12,-1.01%
14,Cc1ccc2c(c1)C1CN(C)CCC1N2C(=O)Cn1nnc(-c2ccccc2F)n1 (stereo not given),-3.9%
15,CCOC(=O)[C@]12Cc3ccccc3[C@H]1N(C1CCCCC1)C(=O)c1cc(OC)ccc12,43.5% (active)
